Screening results deposited in PubChem BioAssay by National Center for Advancing Translational Sciences (NCATS).
PKM2 activator: PKM2 (human) enzyme activation | P14618 | purified PKM2, Kinase-Glo ATP luminescence, activation; response scale: 0% is enzyme alone, no compound | Potency, µM (highest dose often 57.5 µM), most hits filed as activators | 0.34% of 260,000 active | AID 1631; active means well fitted activation curve with a large enough effect; inconclusive means small, poorly fitted or top-dose-only effect; inactive means no such curve, though single readings can be large or run the other way; further: nearly all actives have a fitted effect of over 55% in size
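hPK-M2, >95% pure; 0.1 mM ADP / 0.5 mM PEP final; imidazole pH7.2 buffer w/ 7 mM MgCl2, 50 mM KCl; 1 h RT; Kinase-Glo lum. Intermediate enzyme activity for dual inhibitor/activator qHTS.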
MBNL1-CUG inh: MBNL1-poly(CUG) RNA binding inhibition | Q9NR56 | TR-FRET MBNL1-His/biotin-(CUG)12 binding, 665/545 ratio | Potency, µM (titrated, usually from 57.5 µM), actives largely listed as inhibitors | 0.036% of 280,000 active | AID 2675; active means well fitted inhibition curve with a large enough effect in the signal ratio, with a control signal flat, not every such curve was filed as active; inconclusive means small, poorly fitted or top-dose-only effect, or effect the other way, or a change in a side signal; inactive means no such curve, though single readings can be large or run the other way; the % refers to the signal ratio
Target sequence (Q9NR56 whole entry, looked up): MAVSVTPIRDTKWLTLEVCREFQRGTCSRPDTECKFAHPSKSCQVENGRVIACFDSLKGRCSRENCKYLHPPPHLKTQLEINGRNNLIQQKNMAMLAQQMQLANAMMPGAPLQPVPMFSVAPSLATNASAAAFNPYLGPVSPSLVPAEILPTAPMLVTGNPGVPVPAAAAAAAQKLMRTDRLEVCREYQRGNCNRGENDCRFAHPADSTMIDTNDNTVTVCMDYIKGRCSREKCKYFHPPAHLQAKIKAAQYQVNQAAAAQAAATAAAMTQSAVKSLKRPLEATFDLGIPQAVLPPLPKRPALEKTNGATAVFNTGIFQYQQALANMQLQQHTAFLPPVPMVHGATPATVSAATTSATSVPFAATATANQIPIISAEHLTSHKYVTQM
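Compounds (final 92 nM to 58 uM) are added to His-tagged MBNL1 and biotin-(CUG)12, then terbium anti-His antibody and streptavidin-XL665 (5 nM final). After 60 min at room temperature, the 665/545 nm ratio is read.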
CtBP-E1A blk: CtBP/E1A binding inhibition; AlphaScreen GST-E1A/His-CtBP binding, 1536-well; active compounds read low; activity change, % (no concentration beside the values); 0.49% of 340,000 active; AID 651724
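AlphaScreen with 125 nM GST-E1A and 125 nM His-CtBP (5X stocks) in Tris pH 8.0, 300 mM NaCl, BSA, Tween 20, TCEP. Compounds preincubated 2 h at 37 deg C, then glutathione donor/nickel acceptor beads added for 1 h at 37 deg C in dark.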
Six1-Eya2 inh: blocks human Six1 binding to Eya2 | Q15475+O00167 | AlphaScreen GST-Six1/His-Eya2 binding, biochemical; active compounds read low | activity change, % (concentration not given with the values) | 0.56% of 360,000 active | AID 651725
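Homogeneous AlphaScreen proximity assay pairing GST-Six1 with His-tagged Eya2 (added as 5X mix: 250 nM and 500 nM) in 50 mM Tris pH 8.0, 300 mM NaCl, 1 mM TCEP. Glutathione donor and nickel acceptor beads; 1 h, 37 °C, dark.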
A number is an active result; n = inactive; u = inconclusive; x = no result given; [ ] = another dose, or the depositor's remark. An excerpt weighted towards active compounds, which were near 0.93% of everything screened. Unless noted, no stated cut-off is given here; in the data, active means activity change below about -65%; inconclusive means mostly about -30% to -63%; inactive means weaker than that.

SMILES	PKM2 activator	MBNL1-CUG inh	CtBP-E1A blk	Six1-Eya2 inh
COc1cc2nc(CN(C)Cc3nc4ccccc4c(=O)[nH]3)[nH]c(=O)c2cc1OC	n	n	-66.3	-66.2
CCSc1ccccc1C(=O)Nc1cc(OC)c(OC)c(OC)c1	28µM	n	n	n
Cc1ccc(NC(=O)CCC(=O)N/N=C/c2cc([N+](=O)[O-])ccc2O)cc1	n	n	-65.2	-87.1
O=S(=O)(c1ccc(Cl)cc1)N1CCN(Cc2ccc(O)c3ncccc23)CC1	n	n	n	-92
CCC/C=C(\CCC)C(NS(=O)(=O)c1ccc(C(F)(F)F)cc1)c1ccc(-c2ccccc2)cc1 (configuration not stated)	n	x	x	x
N#Cc1ccc(NCCc2ccccn2)c([N+](=O)[O-])c1	14.1µM	u	x	n
Cc1ccc(C)c(NC(=O)CCC(=O)N/N=C/c2cc([N+](=O)[O-])ccc2O)c1	n	u	x	-85.7
O=C1C=C(NCCc2cc(Br)c(O)c(Br)c2)C(=O)c2ncccc21	x	x	-92	-86
NC(=S)NN=Cc1c[nH]c2nccnc12	x	x	n	-66
Cc1cc(=O)[nH]c(N/N=C/c2c(O)n(-c3ccccc3)c(=O)c3ccccc23)n1	n	x	u	-87
COc1ccc2[nH]c3c4c(ccc3c2c1)C(=O)C=CC4=O	1.26µM	n	n	n
O=c1c(CO)cc(CO)cc(CO)c1O	n	n	x	-89.9
NC(=S)N/N=C/c1cccc(/C=N/NC(N)=S)c1	n	n	n	n
CCCCN(C)c1c(C)nc2ccc(C(=O)NCc3ccc4c(c3)OCO4)cn12	x	x	n	n
CC(=O)Nc1cccc(-c2cc(NC(C)=O)c3ncc(-c4ccc(C(C)=O)cc4)n3c2)c1	x	x	n	n
Cn1nccc1C(=O)N/N=C/c1c(O)ccc2ccccc12	x	n	-82.8	-86.7
Cc1ccc2c(c1)c1n[nH]c(=S)nc1n2CCc1ccccc1	x	n	x	n
COc1cccc(CNC(=O)c2cc3c(C)nc4ccccc4c3o2)c1	n	n	-66	u
CCCn1c(-c2ccc(F)cc2)nc2c(NC(C)CCCN(CC)CC)nc(C)nc21 (configuration not stated)	n	x	x	x
CC(C)(C)c1cc(C(=O)/C=C/c2ccc(C(=O)O)cc2)cc(C(C)(C)C)c1	n	x	x	x
CN1CCN(S(=O)(=O)c2cccc(C(=O)Nc3cc(C(N)=O)cc(C(N)=O)c3)c2)CC1	n	n	u	-66
Cc1ccccc1NC(=O)CCC(=O)N/N=C/c1cc([N+](=O)[O-])ccc1O	n	u	-88.1	-79.3
CC1=C(C(=O)N2CCOCC2)CC(CC(=O)NCCCCc2ccccc2)C(=O)N1Cc1ccc(C(C)(C)C)cc1 (configuration not stated)	x	x	n	n
COc1ccc(-c2[nH]ncc2N=Nc2ccccc2)cc1	n	u	u	n
O=C(NCC1CCCCC1)c1ccc2nc([C@@H]3O[C@H](CO)[C@@H](O)[C@H]3O)[nH]c2c1	x	x	n	n
SMILES	PKM2 activator	MBNL1-CUG inh	CtBP-E1A blk	Six1-Eya2 inh
CC(C)(C)OC(=O)NCCC(=O)N/N=C/c1cccc2cccnc12	n	u	-79	u
O=C(N[C@@H](c1ccccc1)[C@@H]1C[C@H]1C(=O)NCc1ccccc1)OCc1ccccc1	n	x	x	x
CCCn1nc(C(=O)Nc2nc(-c3ccccn3)cs2)c2ccccc2c1=O	x	x	-86	-77
Cc1nc(NC2CCCCC2)c2nc(-c3ccccc3)n(CCN3CCCCC3)c2n1	n	x	x	x
O=C(NCc1cccc(Cl)c1)N1CCN(S(=O)(=O)c2ccccc2F)CC1	14µM	n	n	n
C=C(C)CNC(=S)N=Nc1c(O)[nH]c2ccc([N+](=O)[O-])cc12	n	u	n	u
O=C(Nc1cccc(C(F)(F)F)c1)Oc1ccc(Cl)c2cccnc12	n	n	-96	-70
CC12CCC(/C(=C/NNc3ccc([N+](=O)[O-])cc3[N+](=O)[O-])C1=O)C2(C)C (configuration not stated)	x	x	n	n
O=C(c1ccccc1)c1sc(Nc2ccc3c(c2)OCO3)nc1-c1ccccc1	x	x	n	n
CCCCn1nc(C(=O)NC2CCCCC2)c2ccccc2c1=O	x	x	n	n
O=C1C(=Cc2cn(-c3ccccc3)nc2-c2ccc(OCc3ccccc3)cc2)SC(=S)N1CCS(=O)(=O)O	x	x	n	-74
Cc1cccc(C)c1NC(=O)CCCCCC1NC(=O)NC1C (configuration not stated)	n	0.708µM	n	n
O=C(Nc1nnc(SCc2ccc(F)cc2)s1)C1CC(=O)N(Cc2ccccc2)C1 (configuration not stated)	13µM	n	n	n
O=C(Nc1nccs1)c1ccc(CSc2nnnn2-c2ccccc2)cc1	n	n	-79	-68
COCCNc1ncnc2c1cnn2Cc1ccccc1Cl	x	n	x	n
CCOc1ccccc1/C=N/NC(=O)CSc1n[nH]c(=O)[nH]c1=O	n	n	x	n
Cc1ccc(S(=O)(=O)CC(=O)c2ccc(C)c([N+](=O)[O-])c2)cc1	n	n	n	n
CCOc1ccccc1C(=O)NC(C(=O)OCn1nnc2ccccc2c1=O)C(C)C (configuration not stated)	x	x	n	n
Cc1ccc(S(=O)(=O)Nc2ccc(O)c3ncccc23)cc1	n	n	-93	-91
O=C(CCC(=O)Nc1cccc(Cl)c1)N/N=C/c1cc([N+](=O)[O-])ccc1O	n	n	n	u
COc1cc(C)c(S(=O)(=O)Nc2ccccc2F)cc1C	n	n	n	n
Cc1cccc(-n2nnnc2SCC(=O)Nc2cccc(S(N)(=O)=O)c2)c1	5µM	n	x	n
COC(=O)c1ccc(C)c(NC(=O)c2nn(C)c(=O)c3ccccc23)c1	n	n	n	n
COCCCNC(=O)CCC(=O)NNc1nc2ccccc2c2nc(-c3ccccc3)nn12	n	n	n	n
N#C/C(=C\Nc1ccc(Cl)cn1)S(=O)(=O)c1ccccc1	16µM	x	n	n
SMILES	PKM2 activator	MBNL1-CUG inh	CtBP-E1A blk	Six1-Eya2 inh
CC(=O)NNC(=O)c1sc(=S)n2c1[nH]c(=O)c1sccc12	n	u	u	-65.3
Cc1cccc(-n2nnnc2SCn2nnc3ccccc3c2=O)c1	16µM	n	n	n
Nc1c(Br)cc(Br)c2c1[nH]c(=O)c1ccccc12	x	x	n	n
COCc1ccc(O)c2ncccc12	n	n	-95	-91
Cc1ccc(N/C=C(\C#N)S(=O)(=O)c2ccccc2)cc1	n	n	n	n
O=C(CSc1nnc(COc2ccc(Cl)cc2)o1)Nc1nccs1	x	x	u	-87
